Measurements: PubChem BioAssay (NCATS)
Results filed as inconclusive are left out. Unmarked numbers belong to inactive results. Active and inactive are the calls of the source. Calls follow the shape of the dose curve; as a rule, active = well fitted cell-killing curve with a large enough effect; inconclusive = small, poorly fitted or top-dose-only effect, or effect the other way; inactive = no such curve, though single readings can be large or run the other way.

Test: Quantitative High-Throughput drug screen in 47 multiple myeloma cell lines against the NCATS MIPE library collection: MM1R_ATCC cell viability assay (AID 1918981); also: nearly all actives have a fitted effect of over 35% in size
Details: MM1R multiple myeloma cells, CellTiter-Glo viability, 48 h; series mostly up to 45.8 µM; viability (% of control): at the top concentration
Source text: PI: Beverly A. Mock Ph.D.
Laboratory of Cancer Biology and Genetics,
Center for Cancer Research, National Cancer Institute,
National Institute of Health, Bethesda, Maryland
Drug resistance and disease progression are common in multiple myeloma (MM) patients, underscoring the need for new therapeutic combinations. […] We hypothesized that effective combinations would reduce MYC expression and enhance p16 activity. […] These preclinical data identify potentially useful drug combinations for evaluation in drug-resistant MM and reveal potential mechanisms of combined drug sensitivity.
Described herein is the primary MIPE qHTS used to cherrypick compounds. Validated compounds were then further tested for potential synergistic activiy.
[1] Peat TJ, Gaikwad SM, Dubois W, Gyabaah-Kessie N, Zhang S, Gorjifard S, Phyo Z, Andres M, Hughitt VK, Simpson RM, Miller MA, Girvin AT, Taylor A, Williams D, D'Antonio N, Zhang Y, Rajagopalan A, Flietner E, Wilson K, Zhang X, Shinn P, Klumpp-Thomas C, McKnight C, Itkin Z, Chen L, Kazandijian D, Zhang J, Michalowski AM, Simmons JK, Keats J, Thomas CJ, Mock BA. Drug combinations identified by high-throughput screening promote cell cycle transition and upregulate Smad pathways in myeloma. Cancer Lett. 2023 Aug 1;568:216284. doi: 10.1016/j.canlet.2023.216284. Epub 2023 Jun 24. PMID: 37356470; PMCID: PMC10408729.
SEQUENCE No. (e.g., 1, 2, 3, etc.); […] (e.g., Cells, Incubation, Reagent, etc.); VALUE and DESCRIPTION.
1; Cells; 5 uL; white, solid bottom 1536-well Greiner assay plate.
2; Compounds; 23 nL; Kalypsis pin tool (Wako USA) equipped with a 1536-well pin head to transfer to the assay plates.
3; Incubation; 48 hours; 37C incubation.
4; Reagent;5uL; CellTiter Glo (Promega).
5; Detector; 425V; Luminescence; Viewlux PerkinElmer.
NOTES (numbers refer to Sequence numbers above)
1. The cell-based screening methods employed in this study were like those previously published. Briefly, the corresponding myeloma cell lines were screened in 1,536-well plates with 500 cells, 5-uL per well for inhibition of cell viability (assessed by measuring ATP levels with CellTiterGlo).
2. NCATS MIPE 4.0 library of approved and investigational drugs were added using the Kalypsis pin tool. Wells treated with DMSO only for 100% viability and media only for 0% viability were used as controls.
3. The assay plates were covered and incubated for 48 hours in a 37C, 5% CO2 incubator with controlled humidity.
4. After 48 hours, CellTilter-GloTM luminescent substrate mix (Promega) reagent was added to the assay plate and plates we incubated for 5 min at room temperature.
5. Signal was measured as median relative luminescence units on a ViewLux (PerkinElmer) multiplate reader.
[1] Heske CM, Davis MI, Baumgart JT, Wilson K, Gormally MV, Chen L, Zhang X, Ceribelli M, Duveau DY, Guha R, Ferrer M, Arnaldez FI, Ji J, Tran HL, Zhang Y, Mendoza A, Helman LJ, Thomas CJ. Matrix Screen Identifies Synergistic Combination of PARP Inhibitors and Nicotinamide Phosphoribosyltransferase (NAMPT) Inhibitors in Ewing Sarcoma. Clin Cancer Res. 2017 Dec 1;23(23):7301-7311. doi: 10.1158/1078-0432.CCR-17-1121. Epub 2017 Sep 12. PMID: 28899971; PMCID: PMC6636827.
Potency is read from the fitted curve at half-maximal effect.

| SMILES | Potency | viability (% of control) |
| --- | --- | --- |
| N#CCNC(=O)c1ccc(-c2ccnc(Nc3ccc(N4CCOCC4)cc3)n2)cc1 | 9.35 µM (active) | – |
| CC[C@@H]1C(=O)N(C)c2cnc(Nc3ccc(C(=O)NC4CCC(N5CCN(CC6CC6)CC5)CC4)cc3OC)nc2N1C(C)C (stereo not given in full) | 1.87 µM (active) | – |
| CN(c1ncccc1CNc1nc(Nc2ccc3c(c2)CC(=O)N3)ncc1C(F)(F)F)S(C)(=O)=O | 6.62 µM (active) | – |
| Cc1cc(Nc2cc(NC(=O)c3c(Cl)cccc3Cl)ccn2)nc(N)n1 | 0.469 µM (active) | – |
| CCCCc1nc2cc(C=CC(=O)NO)ccc2n1CCN(CC)CC | 0.235 µM (active) | – |
| Nc1ncnc2c1c(-c1cnc3[nH]ccc3c1)nn2C1CCCC1 | 2.09 µM (active) | – |
| CC(C)c1ccc(Cn2ccc3c4c(N)nc(NC5CC5)nc4ccc32)cc1 | 9.35 µM (active) | – |
| O=C(O)C1(Cc2cccc(Nc3nccs3)n2)CCC(Oc2cccc(Cl)c2F)CC1 (stereo not given) | 0.469 µM (active) | – |
| COc1ccc2c(c1)CC[C@@H](CN(C)CC(=O)O)[C@H]2c1ccccc1 | 3.72 µM (active) | – |
| C=CC(=O)Nc1cc2c(Nc3ccc(F)c(Cl)c3)ncnc2cc1OCCCN1CCOCC1 | 8.33 µM (active) | – |
| CC1(C)CCC(c2ccc(Cl)cc2)=C(CN2CCN(c3ccc(C(=O)NS(=O)(=O)c4ccc(N[C@H](CCN5CCOCC5)CSc5ccccc5)c(S(=O)(=O)C(F)(F)F)c4)cc3)CC2)C1 | 0.187 µM (active) | – |
| Cn1c2cc(S(C)=O)sc2c2cnn(Cc3cccc(N)c3)c(=O)c21 (stereo not given) | – | 112% |
| COC(=O)Nc1ccc(-c2nc(N3CCOCC3)c3cnn(C4CCN(Cc5cccnc5)CC4)c3n2)cc1 | 1.48 µM (active) | – |
| O=C(CCCCCCNC(=O)c1cnc(N(c2ccccc2)c2ccccc2)nc1)NO | 3.72 µM (active) | – |
| COc1cc2c(Oc3ccc(-c4cnc(Nc5ccc(F)cc5)n(C)c4=O)cc3F)ccnc2cc1OCCCN1CCOCC1 | 3.72 µM (active) | – |
| CCOc1ccccc1OCCNC(C)Cc1ccc(OC)c(S(N)(=O)=O)c1 (stereo not given) | – | 100% |
| CCCCCCCCCC(=O)N[C@@H](Cc1c[nH]c2ccccc12)C(=O)N[C@H](CC(N)=O)C(=O)N[C@@H](CC(=O)O)C(=O)N[C@@H]1C(=O)NCC(=O)N[C@@H](CCCN)C(=O)N[C@@H](CC(=O)O)C(=O)N[C@H](C)C(=O)N[C@@H](CC(=O)O)C(=O)NCC(=O)N[C@H](CO)C(=O)N[C@@H]([C@@H](C)CC(=O)O)C(=O)N[C@@H](CC(=O)c2ccccc2N)C(=O)O[C@@H]1C | – | 121% |
| COc1cc2c(cc1-c1c(C)noc1C)ncc1[nH]c(=O)n([C@H](C)c3ccccn3)c12 | 3.32 µM (active) | – |
| CC(C)(C)c1cc(C(C)(C)C)c(NC(=O)c2c[nH]c3ccccc3c2=O)cc1O | – | 131% |
| Cc1ccc(C(=O)Nc2cccc(C(F)(F)F)c2)cc1-c1ccc2nc(NCCN3CCOCC3)ncc2c1 | 14.8 µM (active) | – |

| SMILES | Potency | viability (% of control) |
| --- | --- | --- |
| CCCCOc1c(C(=O)c2c(F)cc(C)cc2F)cnc2n[nH]cc12 | 3.72 µM (active) | – |
| Nc1cc(C(F)(F)F)c(-c2cc(N3CCOCC3)nc(N3CCOCC3)n2)cn1 | 1.18 µM (active) | – |
| Clc1ccc2ncc(-c3cccc(NC4CNC4)n3)n2c1 | 16.6 µM (active) | – |
| COc1cccc2c(NCc3ccccc3)nc(-n3c(N)nc4ccccc43)nc12 | 5.9 µM (active) | – |
| CC(=O)OCC(=O)[C@@]1(O)[C@H](C)C[C@H]2[C@@H]3C=C(C)C4=Cc5c(cnn5-c5ccccc5)C[C@]4(C)[C@@H]3[C@@H](O)C[C@@]21C | 9.35 µM (active) | – |
| COC(=O)c1ccc2c(C(=Nc3ccc(N(C)C(=O)CN4CCN(C)CC4)cc3)c3ccccc3)c(O)[nH]c2c1 | 14.8 µM (active) | – |
| NC1(Cc2ccc(Cl)cc2)CCN(c2ncnc3[nH]ccc23)CC1 | 5.9 µM (active) | – |
| CC(C)c1cc(-c2n[nH]c(=O)n2-c2ccc3c(ccn3C)c2)c(O)cc1O | 0.0469 µM (active) | – |
| CCC(=C(c1ccccc1)c1ccc(OCCN(C)C)cc1)c1ccccc1 | 23.5 µM (active) | – |
| COC(=O)Nc1nc2ccc(C(=O)c3ccc(F)cc3)cc2[nH]1 | 0.833 µM (active) | – |
| CN1c2cc(O)c(N=NC(N)=O)cc2CC1S(=O)(=O)O (stereo not given) | – | 119% |
| OCCCNc1cc(-c2ccnc(Nc3cccc(Cl)c3)n2)ccn1 | 0.0935 µM (active) | – |
| Cc1cc(Nc2cc(N3CCN(C)CC3)nc(Sc3ccc(NC(=O)C4CC4)cc3)n2)n[nH]1 | 16.6 µM (active) | – |
| O=c1[nH]nc(Sc2ncc([N+](=O)[O-])s2)n1-c1ccc2c(c1)OCCO2 | 1.32 µM (active) | – |
| Nc1ccccc1NC(=O)c1ccc(CNC(=O)OCc2cccnc2)cc1 | 0.833 µM (active) | – |
| Cc1cc(Nc2nc(N[C@@H](C)c3ccc(F)cc3)c(C#N)cc2F)n[nH]1 | 3.32 µM (active) | – |
| CC(C)C[C@H](NC(=O)CNC(=O)c1cc(Cl)ccc1Cl)B(O)O | 0.0418 µM (active) | – |
| O=c1[nH]c(=O)n(C2CCCO2)cc1F (stereo not given) | – | 113% [at 92.2 µM] |
| C=C1C(=CC=C2CCCC3(C)[C@@H]([C@H](C)C=CC=CC(O)(CC)CC)CC[C@@H]23)C[C@@H](O)C[C@@H]1O (stereo not given in full) | 14.8 µM (active) | – |
| C=CCn1c(=O)c2cnc(Nc3ccc(N4CCN(C)CC4)cc3)nc2n1-c1cccc(C(C)(C)O)n1 | 0.166 µM (active) | – |
